Experimental data as given in PubChem BioAssay.
Activity calls are given as the source filed them.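 How the source made its calls, unless noted: active means fluorescence slope higher than the sample average by over 3 SD (cut at about -0.22 in these data, passing the limit was not always enough); inactive means the rest.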

Tests used:
[1] = inhibitors of TNFa-induced NFkB p65 translocation, primary screen, imaging, HUVEC, MLSMR starter and 10KST1 sets (AID 438;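 active means inhibition above 20% together with a positive visual image hit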;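 further: compound added about 3h40 before a 20 min TNFalpha stimulation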;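 on inhibition: signal is the nuclear over cytoplasmic p65 intensity ratio per well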); details: HUVEC TNFa-induced p65 nuclear translocation; cell count: measured here: nuclei count (cytotoxicity indicator), at 2.08 µM; inhibition: at 2 µM, stronger effect = higher value, 0% TNFa-plus-vehicle, 100% no-TNFa wells
[2] = inhibitors of mutant huntingtin aggregation, primary screen, imaging, exon1htt(103Q)mCFP cells, high-content imaging (AID 483;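 active means visual image review flags a hit and inhibition of aggregation exceeds 20%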;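 further: compound exposure lasted 3 days before fixation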;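 on nuclei count: percent of the per-plate median nuclei count of sample wells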); details: exon1htt(103Q)mCFP cell line, aggregate imaging, at 2 µM; inhibition of aggregation: stronger effect = higher value; nuclei count: measured here: cell count, toxicity
[3] = inhibitors of E-selectin induction by TNFa, primary screen, imaging, HUVEC, immunofluorescence, MLSMR starter and 10KST1 sets (AID 487;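 active means visually confirmed hit in the image check and inhibition above 20%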;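 on inhibition: signal is fraction of cell area covered by stained E-selectin grains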;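 on nuclei count: 100% = median nuclei count of all wells on the same plate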); details: HUVEC TNFalpha-induced E-selectin immunofluorescence imaging, at 2 µM; inhibition: stronger effect = higher value; nuclei count: measured here: cell number, toxicity
[4] = molecular target: Voltage-gated potassium channel subunit beta-2 (Rattus norvegicus) (UniProt P62483); experiment: KvBeta enzyme negative modulators, primary screen, biochemical, NADPH fluorescence (AID 622); details: recombinant KvBeta, 4-cyanobenzaldehyde reduction, at 10 µM, stronger effect = higher value;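 further: slope of raw intensity against log time taken from 70 to 1610 s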
Sequence of Voltage-gated potassium channel subunit beta-2 (Rattus norvegicus) (P62483 whole entry, looked up): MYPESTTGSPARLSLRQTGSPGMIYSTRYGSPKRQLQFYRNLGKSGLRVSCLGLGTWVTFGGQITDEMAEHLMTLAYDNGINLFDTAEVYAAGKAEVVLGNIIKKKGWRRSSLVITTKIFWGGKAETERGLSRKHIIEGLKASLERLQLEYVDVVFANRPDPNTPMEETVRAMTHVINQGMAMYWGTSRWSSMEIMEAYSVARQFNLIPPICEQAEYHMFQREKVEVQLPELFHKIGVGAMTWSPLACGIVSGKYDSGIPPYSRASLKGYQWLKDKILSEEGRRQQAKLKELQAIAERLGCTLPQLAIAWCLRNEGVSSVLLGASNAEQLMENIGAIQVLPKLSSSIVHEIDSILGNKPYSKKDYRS

[5] = molecular target: Voltage-gated potassium channel subunit beta-2 (Rattus norvegicus) (UniProt P62483); experiment: KvBeta positive modulators, primary screen, biochemical, NADPH fluorescence (AID 623;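 active means NADPH fluorescence slope more negative than the mean of all samples by about 3 SD, 99.7% confidence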;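 further: fluorescence intensity change per second fitted from 20 to 320 s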); details: Recombinant KvBeta, NADPH fluorescence decrease slope, 10 min; at 10 µM; stronger effect = lower value
[6] = molecular target: Alpha-2C adrenergic receptor (Homo sapiens) (UniProt P18825); experiment: modulators of alpha2C/GIRK thallium flux, primary screen, cell-based, HEK293 alpha2C/GIRK1/2 (AID 624;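 active means fluorescence slope after compound addition differing from the mean of all screened samples at 99.7% confidence, in either direction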;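 further: slope of fluorescence ratio to pre-addition baseline per second over 15 to 24 s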); details: thallium flux BTC fluorescence, at 10 µM, actives lie on both sides
Sequence of Alpha-2C adrenergic receptor (Homo sapiens) (P18825 whole entry, looked up): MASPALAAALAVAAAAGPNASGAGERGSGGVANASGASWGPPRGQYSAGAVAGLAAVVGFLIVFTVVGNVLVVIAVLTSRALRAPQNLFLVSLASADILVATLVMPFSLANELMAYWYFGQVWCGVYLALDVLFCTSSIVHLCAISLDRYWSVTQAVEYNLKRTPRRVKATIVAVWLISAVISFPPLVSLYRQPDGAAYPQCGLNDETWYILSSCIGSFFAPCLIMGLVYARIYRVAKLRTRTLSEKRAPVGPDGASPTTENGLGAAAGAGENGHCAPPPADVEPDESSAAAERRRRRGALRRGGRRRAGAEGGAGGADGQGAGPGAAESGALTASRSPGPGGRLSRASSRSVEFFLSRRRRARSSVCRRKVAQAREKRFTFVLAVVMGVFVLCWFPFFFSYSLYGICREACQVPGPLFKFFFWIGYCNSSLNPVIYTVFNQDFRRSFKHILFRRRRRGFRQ

[7] = inhibitors of Sendai virus-induced IRF3 signaling, primary screen, TLR/RLR signaling modifier project, cell-based, Sendai virus stimulus, luciferase, 10K MLSCN set (AID 602276;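 active means inhibition at or above 50% at 10 µM; inactive means inhibition below 50%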;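 further: firefly luciferase from ISG56 promoter only with Renilla not read in this screen; 0% = Sendai virus plus DMSO and 100% = medium plus DMSO without virus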); details: HEK293 RL24 IRF3 luciferase reporter, at 10 µM, stronger effect = higher value
[8] = inhibitors of poly I:C-induced TLR3 signaling, primary screen, cell-based, poly I:C stimulus, luciferase, 10K MLSCN set (AID 602277;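 active means inhibition of the reporter signal at or above 50%; inactive means inhibition below 50%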); details: HEK293-TLR3 RL24 IRF3 luciferase reporter, at 10 µM, stronger effect = higher value

With `COc1ccc(S(=O)(=O)Nc2ccc3c(c2)OCO3)cc1Cl` the cell count [1] was 625, the inhibition [1] was 7% (inactive) and the inhibition of aggregation [2] was -18.4% (inactive). For the same compound, the nuclei count [2] was 101%, the inhibition [3] was -9.8% (inactive) and the nuclei count [3] was 101%. The fluorescence slope [4] was -0.392 (inactive), the NADPH fluorescence slope [5] was -6.9e-05 (inactive) and the slope [6] was 0.00299 (inactive). The inhibition [7] was 10.6% (inactive) and the inhibition [8] was 12.9% (inactive).
For `COc1ccc(NS(=O)(=O)c2ccc(NC(C)=O)cc2)cc1OC`, the cell count [1] was 352, the inhibition [1] was -8.4% (inactive) and the inhibition of aggregation [2] was 2.1% (inactive). The nuclei count [2] was 99.6%, the inhibition [3] was -3.3% (inactive) and the nuclei count [3] was 76.2%. The fluorescence slope [4] was -0.379 (inactive), the NADPH fluorescence slope [5] was 1.1e-05 (inactive) and the slope [6] was 0.00616 (inactive). For the same compound, the inhibition [7] was -6.14% (inactive) and the inhibition [8] was -66.4% (inactive).
With `Cc1nc(SCC(=O)CC(=O)OC(C)C)c(C#N)c(C)c1C` the cell count [1] was 718, the inhibition [1] was -3.5% (inactive) and the inhibition of aggregation [2] was -22.8% (inactive). For the same compound, the nuclei count [2] was 118%, the inhibition [3] was 34.6% (inactive) and the nuclei count [3] was 99.8%. The fluorescence slope [4] was -0.332 (inactive), the NADPH fluorescence slope [5] was 1.6e-05 (inactive) and the slope [6] was 0.00527 (inactive). The inhibition [7] was 5.7% (inactive) and the inhibition [8] was -3.09% (inactive).
In the case of `CCc1cccc2c(=O)c(C(=O)N3CCCCCC3)c[nH]c12`, the cell count [1] is reported as 538, the inhibition [1] is reported as -26.5% (inactive) and the inhibition of aggregation [2] is reported as 7.9% (inactive). For the same compound, the nuclei count [2] was 87.7%, the inhibition [3] was -31% (inactive) and the nuclei count [3] was 94.3%. For the same compound, the fluorescence slope [4] was -0.513 (inactive), the NADPH fluorescence slope [5] was -5.1e-05 (inactive) and the slope [6] was 0.0048 (inactive). For the same compound, the inhibition [7] was 4.31% (inactive) and the inhibition [8] was -4.51% (inactive).
With `Cc1cccc(-c2cc3nc4c(c(N5CCOCC5)n3n2)CCCC4)c1` the cell count [1] was 621, the inhibition [1] was -7.5% (inactive) and the inhibition of aggregation [2] was 1.5% (inactive). The nuclei count [2] was 107%, the inhibition [3] was -74.2% (inactive) and the nuclei count [3] was 101%. The fluorescence slope [4] was -0.399 (inactive), the NADPH fluorescence slope [5] was 1e-05 (inactive) and the slope [6] was 0.00597 (inactive). The inhibition [7] was -9.84% (inactive) and the inhibition [8] was 33.5% (inactive).
With `COc1ccc(-c2[nH]nc3c2C(c2ccncc2)C(C#N)=C(N)O3)cc1` (configuration not stated) the cell count [1] was 441, the inhibition [1] was 6% (inactive) and the inhibition of aggregation [2] was 2.5% (inactive). The nuclei count [2] was 113%, the inhibition [3] was -6.7% (inactive) and the nuclei count [3] was 100%. The fluorescence slope [4] was -0.31 (inactive), the NADPH fluorescence slope [5] was -4.4e-05 (inactive) and the slope [6] was 0.00483 (inactive). The inhibition [7] was 6.11% (inactive) and the inhibition [8] was 99% (active).
In the case of `CC1CCN(C(=O)CN2C(=O)C(C)(C)Oc3ccc(C(=O)NC4CCCC4)cc32)CC1`, the cell count [1] is reported as 458, the inhibition [1] is reported as 0.3% (inactive) and the inhibition of aggregation [2] is reported as -4.6% (inactive). For the same compound, the nuclei count [2] was 84.4%, the inhibition [3] was -83.6% (inactive) and the nuclei count [3] was 117%. For the same compound, the fluorescence slope [4] was -0.503 (inactive), the NADPH fluorescence slope [5] was -1.2e-05 (inactive) and the slope [6] was 0.00666 (inactive). The inhibition [7] was -6.8% (inactive) and the inhibition [8] was 14.6% (inactive).
